# Only a selection was taken, and hits are over-represented in it overall.
# Sm TGR inh: inhibitors of Schistosoma mansoni thioredoxin glutathione reductase; Q962Y6; purified TGR, DTNB reduction, TNB absorbance 405 nm; Potency, µM (doses to about 114 µM), inactives show top-dose activity change, negative = inhibition, most hits filed as inhibitors; 3% of 360,000 active; AID 485364; also: potency is read from the fitted curve at half-maximal effect; % is scaled to controls: 0 for no effect and ±100 for the full control effect; nearly all actives have a fitted effect of over 60% in size
#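 TGR 20 nM + NADPH 100 uM (dispensed conc.), cpd preinc 15 min RT; start with NADPH (500 uM addition) then DTNB (15 mM addition). Kinetic TNB absorbance, 405 nm filter. Four-parameter Hill fit across titration.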
# LmPK inhibitor: inhibitors of Leishmania mexicana pyruvate kinase; Q27686; 0.37% of 290,000 active; AID 1721; purified LmPK, Kinase-Glo ATP luminescence, 1 h; Potency, µM (highest dose often 57.5 µM), for inactives: at the top dose activity change, negative = inhibition, actives largely listed as inhibitors; also: potency is read from the fitted curve at half-maximal effect; % is scaled to controls: 0 for no effect and ±100 for the full control effect
#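 ATP generated from ADP (0.1 mM) and PEP (0.5 mM) by 0.1 nM LmPK over 1 h at room temperature (pH 7.2 imidazole buffer) was detected by coupled luciferase luminescence. Values were normalized to uninhibited and no-enzyme wells.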
# Shiga toxin inh: inhibitors of Shiga toxin in Vero cells | inhibition, % at 38.7 µM | AID 2315 | 9.2% of 290,000 active | Vero cells, Shiga toxin protein synthesis inhibition reporter; in the data active = inhibition mostly above about 28%, no sharp cut-off; inactive = mostly below about 43%; also: 0% is about no effect
# Cycloheximide cs: affects cycloheximide protein synthesis inhibition readout, counter-screen | cell reporter, cycloheximide protein synthesis inhibition counterscreen | max response, % | 12% of 300,000 active | AID 2314; in the data active = max response mostly above about 13%, no sharp cut-off; inactive = mostly below about 14%; also: read at 38.3 µM for the half of the compounds with a filed dose; 0% is about no effect
# TbPYK inhibitor: inhibitors of Trypanosoma brucei pyruvate kinase; Q57TT1; TbPYK enzyme, Kinase-Glo Plus ATP luminescence, 45 min; 0.12% of 410,000 active; Potency, µM (highest dose often 76.8 µM), inactives show at the top dose activity, negative = inhibition, actives largely listed as inhibitors; also: potency is read from the fitted curve at half-maximal effect; % is scaled to controls: 0 for no effect and ±100 for the full control effect; nearly all actives have a fitted effect of over 50% in size
#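 TbPYK + substrate in 50 mM TEA pH 7.2, 100 mM KCl, 10 mM MgCl2, 0.05% BSA, 0.01% Tween-20; cpd pinned; ADP 130 uM final; 45 min RT; Kinase-Glo Plus 10 min; luminescence endpoint.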
# Giardia FBPA inh: Giardia lamblia aldolase inhibition. A8B2U2. purified Giardia FBPA. Potency, µM (highest dose often 59.6 µM), inactives show at the top dose activity, negative = inhibition, usual class: inhibitors. 0.71% of 290,000 active. AID 2451; also: potency is read from the fitted curve at half-maximal effect; % is scaled to controls: 0 for no effect and ±100 for the full control effect; nearly all actives have a fitted effect of over 55% in size
# Target sequence (A8B2U2 whole entry, looked up): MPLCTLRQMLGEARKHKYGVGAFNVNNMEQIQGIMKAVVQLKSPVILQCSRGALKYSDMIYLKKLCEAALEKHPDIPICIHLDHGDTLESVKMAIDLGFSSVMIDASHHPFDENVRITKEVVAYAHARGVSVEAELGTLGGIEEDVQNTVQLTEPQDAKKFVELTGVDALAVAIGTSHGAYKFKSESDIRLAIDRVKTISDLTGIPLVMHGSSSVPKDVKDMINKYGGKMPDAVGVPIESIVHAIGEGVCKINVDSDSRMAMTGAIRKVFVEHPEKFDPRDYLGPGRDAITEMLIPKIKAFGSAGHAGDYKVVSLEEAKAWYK
#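 40 nM FBPA preincubated 10 min at RT with compound (up to 57.5 uM final), then substrate plus GAPDH/TPI/NAD/arsenate coupling and diaphorase/resazurin added. Fluorescence read after 20 min at RT, 525/598 nm.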
# * = called active by the depositor; ? = inconclusive; . = not tested or not shown; [ ] = dose if it differs, or a comment. Unless noted, calls follow the shape of the dose curve; as a rule, active = well fitted curve in the direction sought with a large enough effect; inconclusive = small, poorly fitted or top-dose-only effect, or another doubt; inactive = no such curve, though single readings can be large; an effect the other way counts as inactive or inconclusive.
SMILES,Sm TGR inh,LmPK inhibitor,Shiga toxin inh,Cycloheximide cs,TbPYK inhibitor,Giardia FBPA inh
Cc1cccc(CS(=O)(=O)CC2Nc3ccc(C(=O)NCc4ccccc4Cl)cc3NC2=O)c1 (configuration not stated),-12%,.,.,.,-4%,.
COc1ccc(-c2nc3ccccc3s2)cc1NC(=O)c1ccccc1OC,10%,.,.,.,0%,.
C/C(=N/NS(=O)(=O)c1ccc(C)cc1)c1c(O)c2ccccc2oc1=O,-4%,-2%,-1,0,1%,12%
O=C(CNS(=O)(=O)c1ccc2ccccc2c1)OCC(=O)c1ccc(Br)s1,-2%,4%,15,-1,28%,-1%
Cc1cccc(S(=O)(=O)c2cn(Cc3ccc(F)cc3)c3cc(N4CCCCC4)c(F)cc3c2=O)c1,4%,.,.,.,2%,.
CCOC(=O)C(O)(c1ccc(NC(=O)c2ccc(Cl)c(Cl)c2)cc1)C(F)(F)F (configuration not stated),10%,5%,45,12,1%,-24%
COc1cc2c(cc1OC)/C(=C/C(=O)c1ccc(OC)c([N+](=O)[O-])c1)NCC2,0%,7%,19,11*,-6%,-9%
Cc1oc2c(c1C(=O)Nc1ccc(Cl)cc1F)C1=NCCN1C=N2,1%,.,.,.,-5%,.
N#Cc1cc2c([nH]c1=O)CCCC2,9%,-5%,1,-5,-4%,4%
C/C(=N\Nc1cccc(C(F)(F)F)c1)c1ccc(O)cc1,?,-1%,50*,23,-7%,-4%
O=C(N/N=C/c1cccs1)c1cccc(NC(=O)c2ccccc2Cl)c1,-7%,3%,28,18*,-3%,1%
O=C(Cc1ccc(Cl)cc1)NCC(=O)N1CCCC1,9%,2%,-5,-3,0%,0%
CC1CCN(C(=O)CCNC(=O)c2ccccc2Cl)CC1,-2%,-7%,-19,-4,-1%,.
CC(=O)c1ccc(OCc2cc(C(=O)N(C)Cc3cc(C)no3)no2)cc1,-25%,-7%,39*,33*,0%,.
COc1cccc2c1Oc1ncccc1N(C(=O)CCC(=O)NCCC(C)C)C2,8%,.,.,.,10%,.
COc1ccc2nc3cc(Cl)ccc3c(Nc3cc(C(C)C)c(O)cc3C)c2c1,-11%,2%,27*,8,2%,-29%
COC(=O)c1ccc(/C=N/NC(=O)C(=O)NCc2ccccc2)cc1,7%,5%,9,8,0%,1%
CCOC(=O)c1ccc(-c2ccc(/C=N/NC(=O)Cc3nnc(N)s3)o2)cc1,0%,2%,52*,42*,-1%,-3%
C=C1C(=O)O[C@H]2C[C@@H](C)[C@@H]3C=CC(=O)[C@@]3(C)C[C@H]12,35µM*,0%,47*,40*,-1%,3%
CC1CN(C(=O)CCc2cc(C(C)(C)C)c(O)c(C(C)(C)C)c2)CC(C)O1 (configuration not stated),6%,-10%,16,9,1%,0%
CSc1ccccc1C(=O)NC(C)c1ccc(-n2ccnc2)cc1 (configuration not stated),5.6µM*,-10%,-20,9,1%,.
CC(=O)Nc1sc2c(c1C#N)CCC(C)C2 (configuration not stated),.,0%,38*,17,0%,6%
CSc1ccc(/C=N/Nc2ccc(Cl)c(C(=O)O)c2)cc1,-17%,0%,189*,52*,-12%,1%
O=C(O)c1cccc(NC(=S)NC(=O)c2ccc(-c3ccc(Cl)cc3)o2)c1,20µM*,2%,100*,21,-8%,-7%
CC(/C=C/c1ccco1)=N\NC(=O)c1cccnc1,35µM*,8%,6,5,-4%,?
SMILES,Sm TGR inh,LmPK inhibitor,Shiga toxin inh,Cycloheximide cs,TbPYK inhibitor,Giardia FBPA inh
c1ccc(Cn2c(-c3cccs3)nc3nc4ccccc4nc32)cc1,-1%,3%,17,7,.,10%
O=C(Nc1cccc(-c2nc3ccccc3s2)c1)c1cc(-n2cnnc2)ccc1Cl,-29%,0%,58,30*,7%,-1%
COC(=O)c1ccc(OCC(=O)c2ccc(C)c(C)c2)cc1,-9%,0%,82*,24*,4%,1%
O=C(c1ccc(Cl)cc1)c1oc2ccccc2c1CS(=O)c1ccc(Cl)cc1 (configuration not stated),-4%,-5%,24,9,-10%,1%
O=C(COC(=O)c1ccc(S(=O)(=O)NCc2ccco2)cc1)c1ccccc1,1%,5%,17,-1,-1%,4%
CCCCCCCCCCCCCCCCCCCCCC(=O)Nc1ccn([C@@H]2O[C@H](CO)[C@@H](O)[C@@H]2O)c(=O)n1,.,.,.,.,-6%,.
COc1cc(Cl)c(C)cc1NC(=O)CSCc1nc(-c2ccc(OC)c(OC)c2)no1,-3%,.,.,.,-2%,.
Cc1ccc(C(=O)c2c(N)c(C(=O)Nc3ccccc3Cl)c3ccccn23)cc1,1%,.,.,.,0%,.
COc1cc(CNc2ccc(N3CCCC3)cc2)ccc1OCc1ccccc1,45µM*,-9%,55*,42*,?,?
COc1ccc(C2=CCN3CCCCC3C2)c(-c2ccc(OC)c(OC)c2)c1 (configuration not stated),.,.,.,.,-8%,.
CSc1ccccc1NC(=O)c1cc(C(C)C)on1,-12%,-16%,117*,50*,-13%,-1%
C/C(CCC(=O)OC[C@@H]1O[C@H](C#Cc2ccccc2)C=C[C@@H]1Oc1ccc(C)cc1)=N/O[C@@H](C)CN1CCCCc2nc(C)c(C)cc21,.,.,.,.,.,0%[12.9 µM]
C/C(=N\NC(=O)c1ccccc1O)c1ccc(NC(=O)c2ccccc2)cc1,-25%,-7%,69*,38*,2%,.
COc1ccc2c(=O)c(C(=O)NCCc3ccccc3)c[nH]c2c1,-5%,0%,18*,25*,-14%,2%
O=S(=O)(c1ccccc1)N1N=C(c2ccc(Br)cc2)CC1c1ccco1 (configuration not stated),56µM*,-3%,19,12,?,14%
COCCN(C(=O)C1CC1)c1nnc(-c2ccc(C)cc2)s1,2%,6%,36,6,-9%,6%
CC(=O)Nc1ccccc1OCc1cc(=O)n2c(C)csc2n1,6%,.,.,.,2%,.
CNC(=S)N1CCN(c2nc3ccccc3s2)CC1,5%,9%,69*,46*,0%,3%
Cc1ccccc1C(=O)NN1C(=O)CSC1=S,1%,2%,-10,-2,-4%,-22%
Cc1ccc(C(=O)Nc2nc(-c3ccccn3)cs2)s1,-1%,.,.,.,-3%,.
O=C(NCCc1cccs1)Nc1nnc([C@H]2C[C@H](O)[C@@H](CO)O2)s1,.,.,.,.,4%,.
COc1cc(C(=O)NCCC2=CCCCC2)cc(OC)c1OC,-5%,-2%,2,-2,-2%,13%
O=S(=O)(Nc1ccccc1)c1cccc2nsnc12,3%,-1%,11,-1,-3%,3%
Cc1ccc(CNC(=O)c2cc3ccccc3oc2=O)cc1,.,.,.,.,0%,.

# Compound activity (PubChem)
